Laboratory results: PubChem BioAssay AID449762 (Southern Research Specialized Biocontainment Screening …, 2010)
Out of some 330,000 compounds screened, about 1,900 (0.58%) were called active. About 4% were inconclusive and are not listed. A selection follows. Measured potencies and affinities stand elsewhere. A number with no mark means an inactive call. No stated cut-off is given here; in the data, inconclusive means inhibition above about 70% without an active follow-up result; inactive means below that.

Assay: M. tuberculosis growth inhibition, HTS (AID 449762);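 further: bacterial growth assessed after seven days of incubation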
Conditions: M. tuberculosis H37Rv growth inhibition, 7H9 media; at 25 µM; hits give high values

| Structure (SMILES) | inhibition [%] |
| --- | --- |
| N#Cc1ccccc1OCC(=O)N1CCc2ccccc2C1 | -4.88 |
| Cc1ccc(-c2nnc(NCc3nc4ccccc4[nH]3)c3ccccc23)cc1S(=O)(=O)N1CCOCC1 | 63.7 |
| Cc1nc(-c2ccccc2)sc1C(=O)CSc1ccc(Cl)cc1 | -5.11 |
| c1ccc2c(c1)OCc1cn[nH]c1-2 | -2.59 |
| Cc1ccc(/C=C/c2nnc(-c3ccccc3)o2)cc1 | -11.8 |
| CCOC(=O)CSc1[nH]c2cc(OC)ccc2c1[N+](=O)[O-] | 6.24 |
| COC(=O)CSc1[nH]c2ccccc2c1[N+](=O)[O-] | -2.39 |
| CN(C)CCOc1ccc(C(C)(C)c2ccccc2)cc1 | -3.02 |
| CN(C)CCOc1ccc2ccccc2c1 | 2.98 |
| COc1ccccc1NC(=O)Nc1ccc(F)c(F)c1 | 0.47 |
| CCc1nnc(NS(=O)(=O)c2ccc(N/C=C\C(=O)c3ccc4ccccc4c3)cc2)s1 | -6.64 |
| CCc1nnc(NS(=O)(=O)c2ccc(N/C=C/C(=O)c3ccc(OC)cc3)cc2)s1 | 4.48 |
| Cn1c(=O)c2c(SCC(=O)Nc3nccs3)nc(C3CC3)nc2n(C)c1=O | -1.82 |
| Cc1ccc(C2=NS(=O)(=O)N(C)C(C(=O)Nc3cc(C)n(CC(=O)N4CCCCC4)n3)=C2)cc1 | -4.07 |
| Cc1cccc(N=C2C(=O)Nc3c(Cl)cccc32)c1 | 6.57 |
| Cc1ccccc1NC(=O)CSc1nc2ccccc2c2nc(CCn3cncc3C)nn12 | 6.6 |
| Cc1ccc(NC(=O)CSc2nc3ccccc3c3nc(CCn4cncc4C)nn23)c(C)c1 | 9.55 |
| O=C(NCc1ccc2c(c1)OCO2)c1ccc(C2SCC(=O)N2Cc2ccco2)cc1 (centres undefined) | -7.71 |
| COc1ccc(C(=O)NCc2ccc3c(c2)OCO3)cc1 | -0.3 |
| COc1cc2c(cc1NC(=O)CN1CCN(S(=O)(=O)c3ccc(C)cc3)CC1)oc1ccccc12 | -6.72 |
| O=c1c2c(nc3nc(NCc4cccc(Cl)c4)[nH]n13)CCC2 | 19.9 |
| Cc1nc2nc3c(c(=O)n2[nH]1)CCC3 | -2.58 |
| O=c1c2c(nc3nc(NCc4ccccc4Cl)[nH]n13)CCC2 | 21.9 |
| Cc1nc2nc3c(c(=O)n2[nH]1)CCCC3 | -1.58 |

| Structure (SMILES) | inhibition [%] |
| --- | --- |
| COc1ccc(NC(=O)C2CCN(c3cc(-c4ccccc4)nc4ncnn34)CC2)cc1OC | -9.41 |
| CCOc1ncccc1C(=O)Nc1cccc(-c2nc3cccnc3s2)c1 | 2.6 |
| CCn1c(=O)n(CC)c2cc(S(=O)(=O)Nc3c(C)cccc3C)ccc21 | -0.18 |
| O=C1/C(=C/c2ccncc2)CCc2ccccc21 | 20.6 |
| O=C1/C(=C\c2cccnc2)CCc2ccccc21 | 53.9 |
| COc1ccc(CNC(=O)C2CCN(C(=O)c3csc(Nc4ccc(C)cc4)n3)CC2)cc1 | 9.09 |
| CC(CN1CCCCC1)OC(=O)/C=C/c1ccccc1 (centres undefined) | 4.22 |
| CCCCc1nc2c(=O)[nH]c3ccccc3c2o1 | -3.26 |
| CCCc1nc2c(=O)[nH]c3ccccc3c2o1 | -2.82 |
| CC(C)N1CCc2c(sc(NC(=O)CCc3ccccc3)c2C(N)=O)C1 | 2.58 |
| Cc1cccc(CNc2ncnc3ccc(-c4ccc5c(c4)OCO5)cc23)c1 | 4.98 |
| c1cncc(CNc2ncnc3ccc(-c4ccc5c(c4)OCCO5)cc23)c1 | 6.78 |
| O=C(CN1C(=O)NC(c2ccccc2)(c2ccccc2)C1=O)N1CCCCC1 | 3.83 |
| O=C1[C@H]2[C@@H](c3ccc(F)cc3)N3C(=O)N(c4ccccc4)C(=O)[C@@]3(Cc3ccccc3)[C@H]2C(=O)N1C1CCCCC1 | -4.71 |
| CC1(C)CC1C(=O)Nc1ccc([N+](=O)[O-])cc1Br (centres undefined) | -1.2 |
| Cc1cccc(C2(c3cccc(C)c3)CC2C(=O)Nc2ccc([N+](=O)[O-])cc2O)c1 (centres undefined) | 8.65 |
| CCC(=O)NC(=S)Nc1ccc(OC)cc1OC | 2.55 |
| Cc1nc(SCC(=O)NCC2CCCO2)c2c3c(sc2n1)CCC3 (centres undefined) | -2.08 |
| Cc1nc(SCC(=O)NCC2CCCO2)c2c(C)c(C)sc2n1 (centres undefined) | -15.3 |
| O=C(CSc1nc2scc(-c3ccccc3)c2c(=O)[nH]1)NCCc1ccccc1 | -20.7 |
| O=c1[nH]c(=O)n([C@H]2C[C@H](O)[C@@H](CO)O2)cc1F | 34.4 |
| O=c1[nH]c(=O)n(C2CCCO2)cc1Br (centres undefined) | 1.51 |
| COc1ccc(O)c(CN2CCCC(N3CCN(c4ccccc4OC)CC3)C2)c1 (centres undefined) | 4.68 |
| O=C(CCNC(=O)c1ccccc1Cl)Nc1nccs1 | -4 |

| Structure (SMILES) | inhibition [%] |
| --- | --- |
| COc1ccc(N(CC(=O)NCCc2ccccc2)C(=O)c2csnn2)cc1OC | -2.24 |
| COc1ccc(C2CC2C(C)=O)cc1 (centres undefined) | -4.29 |
| COc1ccc(C2CC2/C(C)=N/OC(=O)C2CC2)cc1 (centres undefined) | 68.7 |
| CC(C)(C)OC(=O)N1CCC(CC2CC(c3ccncc3)=NO2)(C(=O)O)CC1 (centres undefined) | -6.97 |
| O=c1c2ccccc2nnn1CSc1ccc2ccccc2n1 | -1.57 |
| CSc1ccc(S(=O)(=O)NCC(=O)OCC(=O)N2CCCCC2C)cc1[N+](=O)[O-] (centres undefined) | -8.12 |
| COc1ccc(-c2nsc3c(N4CCCC4)ncnc23)cc1 | 5.98 |
| COc1ccc(-c2nsc3c(N4CCCCC4)ncnc23)cc1 | -0.13 |
| Cc1ccc(CNC(=O)Cn2cccc2C(=O)c2ccccc2C)cc1 | -0.89 |
| CCN(CC)S(=O)(=O)c1cccc(C(=O)N/N=C/c2ccccn2)c1 | -3.65 |
| O=C(Nc1ccc(Br)cc1Cl)c1ccc(OCC2CCCO2)cc1 (centres undefined) | 3.35 |
| CCOC(=O)C1(Cc2cccc(Cl)c2)CCCN(C(=O)c2cnn(CC)c2)C1 (centres undefined) | -5.14 |
| CCOc1ccc(C(=O)Nc2ccc3c(c2)OCCO3)cc1 | 9.28 |
| CCOc1ccc(NC(=O)COC(=O)c2ccc3c(c2)OCCO3)cc1 | 9.4 |
| Cc1c(/C=N\NC(=O)c2c[nH]c3ccccc23)cnn1C | 6.8 |
| COc1ccccc1NC(=S)N1CCN(C(=O)C2CCCO2)CC1 (centres undefined) | 4.95 |
| COC(=O)c1c(NC(=O)CC2SC(N)=NC2=O)sc2c1CCCC2 (centres undefined) | -10.2 |
| COC(=O)c1c(NC(=O)CC2SC(N)=NC2=O)sc2c1CCC(C)C2 (centres undefined) | -3.66 |
| COc1ccc(C(=O)c2c(-c3ccc(OC)cc3)oc3ccc(-c4ccc(OC)nc4)cc23)cc1 | 64.6 |
| CCCC12CN3CC(C)(CN(C1)C3c1ccco1)C2=O (centres undefined) | -1.36 |
| CCCC12CN3CC(CCC)(CN(C1)C3c1ccco1)C2=O (centres undefined) | -6.51 |
| Cc1ccccc1C(=O)Nc1c(C(=O)N(CCN(C)C)Cc2ccco2)oc2ccccc12 | 13.6 |
| CN(C)CCN(Cc1ccco1)C(=O)c1oc2ccccc2c1NC(=O)COc1ccccc1 | 13.6 |
| CN(C(=O)CSc1nnc(-c2ccncc2)n1-c1ccccc1)C1CCS(=O)(=O)C1 (centres undefined) | -8.96 |

| Structure (SMILES) | inhibition [%] |
| --- | --- |
| O=C(NC1CCCCCC1)c1cccc(COCC(F)(F)F)c1 | -0.72 |
| C/C(=N\NC(=S)NCc1ccccc1)c1ccccc1F | -2.93 |
| C/C(=N\NC(=S)NCCc1ccccc1)c1ccc(O)cc1O | 3.81 |
| Cc1noc(C)c1S(=O)(=O)Nc1ccc(C(=O)N2CCC(C)CC2)cc1 | 8.59 |
| Cc1ccc(N2CC(C(=O)N3CCC(C(=O)Nc4nnc(C(C)(C)C)s4)CC3)CC2=O)cc1 (centres undefined) | 4.69 |
| OCC1(Cc2ccc(Cl)cc2)CCN(CCCc2ccccc2)CC1 | 39.2 |
| COc1cnc(-c2ccccc2)nc1Oc1ccc(Cl)cc1C | 3.24 |
| COc1cnc(-c2ccccn2)nc1Oc1ccc(Cl)cc1 | 2.17 |
| Cc1cc(C)cc(OCC(=O)N2Cc3ccccc3CC2C(=O)O)c1 (centres undefined) | 10.5 |
| CC(CC(=O)Nc1ccc(-c2ccno2)cc1)n1cccn1 (centres undefined) | 21.4 |
| Cc1ccc(CNC(=O)COC(=O)c2cc(=O)[nH]c3ccccc23)cc1 | 6.93 |
| N#Cc1ccccc1/C=N/Nc1nc(-c2ccccc2)c2cc(Br)ccc2n1 | 6.43 |
| N#Cc1ccccc1/C=N/Nc1nc(-c2ccccc2)c2cc(Cl)ccc2n1 | -2.26 |
| COCCNC(=S)Nc1ccc2nc(N3CCOCC3)cc(C)c2c1 | -5.25 |
| O=C(COC(=O)CNC(=O)c1ccc(Cl)c([N+](=O)[O-])c1)NCC1CCCO1 (centres undefined) | -15.8 |
| Cc1cc(NCCC(C)C)n2nc(C)c(-c3ccccc3)c2n1 | 67.4 |
| Cc1nn2c(N3CCCC3)cc(C(C)C)nc2c1-c1ccccc1 | 2.45 |
| CCS(=O)(=O)Nc1ccc(C2=NN(C(=O)c3ccco3)C(c3cccc(F)c3)C2)cc1 (centres undefined) | 23.2 |
| Cn1nc(C(F)(F)F)c2cc(NC(=O)OCc3ccc(F)cc3)sc21 | 10.2 |
| COc1ccc(COC(=O)Nc2cc3c(C(F)(F)F)nn(C)c3s2)cc1 | -0.32 |
| CC1CCC(NC(=O)c2ccc(NS(=O)(=O)c3ccc4[nH]c(=O)[nH]c4c3)cc2)CC1 (centres undefined) | -6.1 |
| CC1(c2nnc(-c3ccccc3)o2)CC(c2ccc([N+](=O)[O-])cc2)=NO1 (centres undefined) | -0.65 |
